Source: PubChem (National Center for Advancing Translational Sciences (NCATS))
The list is not random: actives were taken first. Their share in the collection is about 0.85%.
APE1 inh: qHTS Assay for Inhibitors of the Human Apurinic/apyrimidinic Endonuclease 1 (APE1); Potency, µM (series often up to 65.8 µM), for inactives: top-dose activity change, negative = inhibition, usual class: inhibitors; AID 2517, 2012; DNA repair nuclease/redox regulator APEX1 (Homo sapiens), P27695; 350,000 compounds, 0.35% hits; recombinant APE1, TAMRA/BHQ-2 abasic DNA cleavage fluorescence;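 also: plate controls were vehicle for no effect and reference inhibitor for full effect; nearly all actives have a fitted effect of over 55% in size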
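Activity was derived from the fluorescence gain between first and third kinetic reads (60 s intervals, ex 525/em 598 nm) after 50 nM THF-abasic TAMRA/BHQ-2 duplex was added to 0.75 nM APE1 preincubated 15 min with compound.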
TDP1 block: qHTS Assay for Inhibitors of Tyrosyl-DNA Phosphodiesterase (TDP1); Tyrosyl-DNA phosphodiesterase 1 (Homo sapiens), Q9NUW8; recombinant TDP1, AlphaScreen DNA substrate cleavage; Potency, µM (highest dose often 130 µM), without a hit: at the highest dose activity change, negative = inhibition, usual class: inhibitors; 350,000 compounds, 0.28% hits; also: nearly all actives have a fitted effect of over 40% in size
Target sequence (Q9NUW8 whole entry, looked up): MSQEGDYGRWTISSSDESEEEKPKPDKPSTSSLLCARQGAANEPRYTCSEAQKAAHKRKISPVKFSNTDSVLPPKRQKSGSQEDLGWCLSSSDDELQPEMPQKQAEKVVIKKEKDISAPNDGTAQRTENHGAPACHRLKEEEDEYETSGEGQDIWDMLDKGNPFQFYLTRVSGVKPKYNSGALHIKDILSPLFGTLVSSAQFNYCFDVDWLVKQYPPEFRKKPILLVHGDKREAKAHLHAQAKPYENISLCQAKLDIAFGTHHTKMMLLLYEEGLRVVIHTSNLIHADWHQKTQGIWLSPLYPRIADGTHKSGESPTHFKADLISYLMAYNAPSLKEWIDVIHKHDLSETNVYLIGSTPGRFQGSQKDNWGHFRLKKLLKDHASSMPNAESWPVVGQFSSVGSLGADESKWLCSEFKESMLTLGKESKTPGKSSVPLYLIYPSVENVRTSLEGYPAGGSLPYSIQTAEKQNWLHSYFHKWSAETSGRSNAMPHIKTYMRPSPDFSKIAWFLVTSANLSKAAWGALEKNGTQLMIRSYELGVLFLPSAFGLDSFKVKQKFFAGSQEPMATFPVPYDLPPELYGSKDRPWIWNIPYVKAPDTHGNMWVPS
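Steps: enzyme plus compound, 15 min RT; add biotin/phosphotyrosine-FITC oligonucleotide (15 nM final), react 5 min; add donor/acceptor beads (10 ug/ml final), 10 min; read AlphaScreen. Tdp1 at 1 nM final.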
RECQ1 inh: qHTS Assay for Inhibitors of RecQ-Like Dna Helicase 1 (RECQ1). ATP-dependent DNA helicase Q1 (Homo sapiens), P46063. RECQ1 DNA unwinding, red fluorescence kinetic read. Potency, µM (top dose mostly 57.3 µM), without a hit: at the highest dose activity, negative = inhibition, hits mostly inhibitors. 240,000 compounds, 0.54% hits. AID 2549, 2010;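 also: plate controls were vehicle for no effect and no enzyme for full effect; nearly all actives have a fitted effect of over 30% in size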
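50 nM RECQ1T1 preincubated 15 min with compound in Tris pH 8.0 buffer with MgCl2, DTT, Tween-20 and 2.5 ug/ml poly(dI-dC); started with 200 nM TAMRA/BHQ-2 forked duplex and 2 mM ATP. Unwinding read as fluorescence (525/598 nm), two reads 2 h apart.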
BLM inh: qHTS Assay for Inhibitors of Bloom's syndrome helicase (BLM) | RecQ-like DNA helicase BLM (Homo sapiens), P54132 | 350,000 compounds, 0.2% hits | Potency, µM (doses to about 56.1 µM), without a hit: at the highest dose activity change, negative = inhibition, actives largely listed as inhibitors | AID 2528, 2010 | recombinant BLM DNA unwinding, fluorescence dequenching;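 also: plate controls were vehicle for no effect and no enzyme for full effect; nearly all actives have a fitted effect of over 35% in size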
GLS inhibitor: qHTS for Inhibitors of Glutaminase (GLS); Potency, µM (series often up to 45.5 µM), without a hit: at the highest dose activity change, negative = inhibition, hits mostly inhibitors; GLS enzymatic activity, qHTS titration; 410,000 compounds, 0.21% hits; AID 624170, 2012
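Compounds were pin-transferred onto hKGA, after which L-glutamine (1 mM solution) and a detection mix of glutamate oxidase, HRP and Amplex Red were added. Initial and 30 min RT fluorescence reads were collected.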
Tb PGK inh: qHTS Assay to Find Inhibitors of Phosphoglycerate Kinase. Phosphoglycerate kinase, glycosomal (Trypanosoma brucei brucei), P07378. PGK/GAPDH coupled, Kinase-Glo luminescence, 60 min. Potency, µM (series often up to 57.5 µM), for the others: top-dose activity change, negative = inhibition, usual class: inhibitors. 380,000 compounds, 0.043% hits. AID 602233, 2012; also: nearly all actives have a fitted effect of over 60% in size
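Luminescent ATP detection (Kinase-Glo Plus) follows a 60-minute room-temperature incubation, with wells lacking PGK as controls. Buffer: 100 mM TEA (pH 7.6), 5 mM MgCl2, 0.01% Tween-20. Coupling enzyme GAPDH (100 nM final) supplies unstable 1,3-BPG in-well.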
Active calls of the source: *; i = inactive; ? = inconclusive; / = no result given; ! = repeats disagree; [ ] = another dose, or the depositor's remark. Calls follow the shape of the dose curve; as a rule, active = well fitted curve in the direction sought with a large enough effect; inconclusive = small, poorly fitted or top-dose-only effect, or another doubt; inactive = no such curve, though single readings can be large; an effect the other way counts as inactive or inconclusive. Unless noted, % is scaled to controls: 0 for no effect and ±100 for the full control effect; potency is read from the fitted curve at half-maximal effect.

SMILES	APE1 inh	TDP1 block	RECQ1 inh	BLM inh	GLS inhibitor	Tb PGK inh
Cc1ccc(S(=O)(=O)Nc2nc(CN3CCOCC3)nc3sc(C(=O)O)c(C)c23)cc1	/	/	/	/	17.8µM*	-12.0%
O=C(CS(=O)Cc1ccco1)NCC=CCOc1cc(CN2CCCCC2)ccn1 (configuration not stated)	/	/	/	-6.1%	-5.3%	/
CC(=O)Nc1ccc(-c2csc(N3CCC(C(N)=O)CC3)n2)cc1	-1.0%	/	/	/	/	/
NC(=O)C(=CNc1nc(-c2ccc(Cl)c(Cl)c2)cs1)C(N)=O	0.631µM*	6.2%	3.55µM*	?	/	/
CC1CCCCC1NC(=O)COC(=O)c1c2c(nc3ccccc13)/C(=C\c1ccco1)CC2 (configuration not stated)	/	/	/	/	11.2µM*	-18.5%
Cc1ccc2nc(-c3ccncc3)c(NC3CCCCC3)n2c1	1.2%	5.1%	-9.2%	-0.6%	-13.7%	i
COc1cc(-c2no[n+]([O-])c2C#N)cc(OC)c1OC	-4.0%	/	/	/	/	/
COc1ccc(NC(=O)COC(=O)Cc2ccc(-c3ccccc3)cc2)c(OC)c1	-4.2%	3.2%	i	-5.5%	22.9%	-7.5%
CC(=O)N1CCc2c(sc(NC(=O)C3CC3)c2-c2nc3ccccc3s2)C1	?	1.0%	i	-9.9%	14.9%	i
Oc1c(Br)cc(Cl)cc1C=Nc1ccc(N2CCOCC2)cc1	2.9%	6.1%	i	-5.4%	12.6µM*	3.3%
Nn1c(SCC(=O)NCC2CCCO2)nnc1-c1ccc(OC(F)F)cc1 (configuration not stated)	1.9%	89.1µM*	/	/	4.2%	-5.6%
O=C(Cn1nnc(-c2cc(C(F)(F)F)cc(C(F)(F)F)c2)n1)NNC(=S)Nc1ccc(Cl)cc1	-0.8%	-5.9%	4.8%	17.8µM*	12.7%	-0.7%
NCCC[C@@H](CC(=O)N[C@@H]1CCNC[C@H]1C(=O)N[C@H](CC(=O)N[C@@H](CCC(=O)O)CC(=O)O)Cc1ccccc1)NC(=O)C[C@H](CO)NC(=O)[C@@H]1CNCC[C@H]1N	-6.1%	0.0%	3.6%	22.4µM*	/	/
C[C@@H]1C/C=C/C=C/C=C/C=C/[C@H](O[C@@H]2O[C@H](C)[C@@H](O)[C@H](N)[C@@H]2O)C[C@@H]2O[C@](O)(C[C@@H](O)C[C@H]3O[C@@H]3/C=C/C(=O)O1)C[C@H](O)[C@H]2C(=O)O	0.1%[21 µM]	/	/	/	/	/
O=C1O[C@H](CO)[C@@H](O)[C@H](O)[C@H]1O	15.7%	/	/	/	-0.8%	-0.2%
O=C(CCN1C(=O)/C(=C/c2ccco2)SC1=S)Nc1ccc(O)cc1C(=O)O	-4.7%	/	/	28.6%	37.3%	?
CCOc1ccccc1N1C(=O)CC(Sc2ncccc2C(=O)O)C1=O (configuration not stated)	10.7%	3.1%	i	-6.3%	17.8µM*	2.2%
O=C(OC1CCOC1=O)c1ccc(Cl)c(S(=O)(=O)N2CCCCC2)c1 (configuration not stated)	?	2.6%	i	-4.2%	-6.8%	-19.0%
Cn1c(NCCCN2CCOCC2)nc2c1c(=O)n(Cc1ccc(Cl)cc1Cl)c(=O)n2C	-1.3%	5.3%	-4.7%	-0.7%	2.51µM*	i
NOCc1ccccc1	21.2%	-2.3%	9.8%	3.7%	/	/
CCn1cnc2c(Nc3ccc(CCC(=O)N=C(N)N)cc3)nc(C#N)nc21	/	0.3%	/	/	/	/
Cc1ccc(OCC(=O)c2c(N)n(C)c(=O)n(C)c2=O)c([N+](=O)[O-])n1	15µM*	3.16µM*	/	/	14.1µM*	?
N#C/C(=C\c1cc(Br)c(O)c(Br)c1)c1nc2ccccc2c(=O)[nH]1	/	?	/	12.6µM*	-8.7%	0.8%
COc1cccc(/C=N/n2c(C3CCCCC3)n[nH]c2=S)c1O	4.4%	/	/	-4.6%	7.94µM*	i
[O-][n+]1ccccc1SSc1cccc[n+]1[O-]	/	10.6%	/	-0.4%	52.1%	/
SMILES	APE1 inh	TDP1 block	RECQ1 inh	BLM inh	GLS inhibitor	Tb PGK inh
CN(C)C(=O)c1ccc(-c2cncnc2NCc2cccs2)cc1	1.7%	28.2µM*	-13.3%	3.3%	/	/
CCC(C)c1cc([N+](=O)[O-])cc([N+](=O)[O-])c1OC(=O)OC(C)C (configuration not stated)	19.6%	24.6%	-18.6%	-7.6%	/	/
O=C1CCCN1C(=O)CSc1ncnc2sccc12	-6.7%	50.1µM*	/	/	24.0%	-5.0%
COc1ccc(N=C2S/C(=C\c3ccc(OCC(=O)O)cc3)C(=O)N2CCc2c[nH]c3ccccc23)cc1	9.8%	8.1%	i	-8.0%	10µM*	-15.5%
CCCOC(=O)c1cc(O)c(O)c(O)c1	/	/	/	/	61.9%	/
NC(N)=NCCC[C@H](NC(=O)[C@H](Cc1ccccc1)NC(=O)[C@@H]1CCCN1C(=O)[C@H](CO)NC(=O)[C@H](Cc1ccccc1)NC(=O)CNC(=O)[C@@H]1CCCN1C(=O)[C@@H]1CCCN1C(=O)[C@@H](N)CCCN=C(N)N)C(=O)O	0.3%	4.9%	-14.3%	-1.4%	/	/
COc1ccc(C2=Nn3c(nnc3-c3ccc(OC)c(OC)c3)SC2)c(OC)c1	-3.6%	17.9%	8.8%	-5.5%	/	/
O=C(CN1C(=O)NC2(CCCC2)C1=O)N1CCN(c2ccccc2O)CC1	41.6%	1.3%	/	/	3.16µM*	0.4%
Cc1ccccc1-c1nn(-c2ccc(F)cc2F)cc1CNCCCN(C)C	2.4%	2.7%	-4.2%	6.1%	10µM*	2.7%
Cc1noc(NS(=O)(=O)c2ccc(NC(=O)CCN3C(=O)c4ccccc4C3=O)cc2)c1C	-1.3%	-5.1%	7.0%	-0.8%	44.2%	-11.0%
CC(C)CN(C[C@@H](OP(=O)(O)O)[C@H](Cc1ccccc1)NC(=O)O[C@@H]1CCOC1)S(=O)(=O)c1ccc(N)cc1	/	/	/	6.5%	14.1µM*	/
Cn1c2cc(Br)sc2c2cnn(Cc3c(F)cccc3F)c(=O)c21	42.4%	/	/	/	/	/
CC1CC2C3CCC4=CC(=O)C=CC4(C)[C@@]3(F)C(O)CC2(C)[C@@]1(O)C(=O)CCl (some centres not stated)	/	/	/	/	5.9%	/
CCOc1ccc(C(=O)N/N=C/c2cc(Cl)ccc2[N+](=O)[O-])cc1	5.3%	2.6%	-2.0%	11.2µM*	5.4%	-11.1%
C=CCN1C(=O)CSC1=Nc1ccc(C(=O)O)cc1	-8.2%	/	/	1.3%	0.9%	1.8%
CC1(C)C2CCC(C2)C1(C)N=C1OC(CCl)CS1 (configuration not stated)	-2.6%	-3.8%	0.9%	4.47µM*	-0.6%	i
